Measured values taken from PubChem BioAssay (NCATS).
Records with an inconclusive call do not appear. Active and inactive are the calls of the source. Calls follow the shape of the dose curve; as a rule, active = well fitted inhibition curve with a large enough effect; inconclusive = small, poorly fitted or top-dose-only effect; inactive = flat fitted curve, though single readings scatter.

Tested on: CP252
Experiment: qHTS profiling for inhibitors of Plasmodium falciparum proliferation (AID 504749);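 also: 0% = DMSO vehicle and full inhibition = artemisinin control; nearly all actives have a fitted effect of over 60% in size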
Conditions: P. falciparum in erythrocytes, SYBR Green DNA, 72 h; series mostly up to 28.7 µM; activity, negative = inhibition: at the top concentration
Summary of the method: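 Fluorescence of SYBR Green-bound parasite DNA, read at 485/535 nm, served as the growth measure. Infected erythrocytes were cultured with compound 72 h; artemisinin (0.29 uM) and DMSO wells defined the normalization range.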

Row | SMILES | Potency | activity, negative = inhibition
1 | NC(=O)NNc1ccccc1 | inactive | –
2 | O=C(O)[C@@H]1CSCN1 | – | 3.04% (inactive)
3 | COc1ccc2c(c1)C(=O)N(CCc1ccc(S(=O)(=O)NC(=O)NC3CCCCC3)cc1)C(=O)C2(C)C | – | 6.02% [at 12.8 µM] (inactive)
4 | CCCc1c(OCCCCc2nn[nH]n2)ccc(C(C)=O)c1O | – | -8.29% (inactive)
5 | CCn1cc(C(=O)O)c(=O)c2cnc(N3CCNCC3)nc21 | – | 6.5% [at 12.8 µM] (inactive)
6 | O=C(O)COc1nn(Cc2ccccc2)c2ccccc12 | – | -4.17% (inactive)
7 | O=C1O[C@H]([C@@H](O)CO)C(O)=C1O | – | 3.41% (inactive)
8 | O=S(=O)(O)c1cc(I)c(O)c2ncccc12 | – | -11.1% (inactive)
9 | CC1=C(CC(=O)O)c2cc(F)ccc2/C1=C\c1ccc(S(C)=O)cc1 (centres undefined) | – | 4.13% (inactive)
10 | CCOC(=O)c1ccc(O)cc1 | – | 6.34% (inactive)
11 | O=C(O)c1ccccn1 | – | -1.54% (inactive)
12 | Cc1cc(O)cc2c1O[C@](C)(CCC[C@H](C)CCC[C@H](C)CCCC(C)C)CC2 | – | -1.54% (inactive)
13 | NCC(=O)CCC(=O)O | – | -1.73% (inactive)
14 | CC(C)(C)C(=O)NCCCC(=O)O | – | 1.83% (inactive)
15 | COc1cc2[nH]c(=O)[nH]c(=O)c2cc1OC | – | 0.552% [at 12.8 µM] (inactive)
16 | CCC(=O)Nc1ccc(O)cc1 | – | 1.48% (inactive)
17 | COc1ccc(Cl)cc1C(=O)NCCc1ccc(S(=O)(=O)NC(=O)NC2CCCCC2)cc1 | – | -0.919% (inactive)
18 | O=C1NC(=O)[C@@]2(CCOc3ccc(F)cc32)N1 | – | 6.42% (inactive)
19 | O=Cc1ccccc1C=O | – | -0.697% (inactive)
20 | CC(O)CN(CCN(CC(C)O)CC(C)O)CC(C)O (centres undefined) | – | 8.76% (inactive)
21 | Cc1ccc(C(C)C)cc2c(C)ccc1-2 | – | -0.609% (inactive)
22 | Nc1nc2c(ncn2CCC(CO)CO)c(=O)[nH]1 | – | -5.17% (inactive)
23 | NCCNCCNCCN | – | -3.18% (inactive)
24 | CC1(C)OC(=O)NC1=O | – | 6.46% (inactive)
